A word on the inhibition: it is the relative decrease from the control value, in per cent.

A number with no mark means an inactive call. For some of these results: Measured potencies and affinities stand elsewhere. The list shows a part of the results. Active and inactive are the calls of the source.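 The calls were made as follows, unless noted: active = fluorescence ratio falls more than 5 SD below the full-stimulation control mean, in both duplicate runs; inactive = the rest.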

Experimental findings from PubChem BioAssay are described below.

The target in test [1] is Short transient receptor potential channel 4 (Mus musculus) (UniProt Q9QUQ5). Kind of test: DAMGO-gated TRPC4 membrane potential modulation – cell-based, second specificity screen, HEK293 TRPC4/mu-opioid, selectivity assay for TRPC6 inhibitor project, confirmation (AID 2776;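 active = compounds whose fluorescence signal differed from control wells by over 3 SD, either direction, in both duplicate plates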). To be noted: HEK293 TRPC4/MOR, membrane potential dye fluorescence, at 10 µM, channel activated by saturating DAMGO dose; stronger effect = higher value.
Short transient receptor potential channel 4 (Mus musculus), sequence (Q9QUQ5 whole entry, looked up): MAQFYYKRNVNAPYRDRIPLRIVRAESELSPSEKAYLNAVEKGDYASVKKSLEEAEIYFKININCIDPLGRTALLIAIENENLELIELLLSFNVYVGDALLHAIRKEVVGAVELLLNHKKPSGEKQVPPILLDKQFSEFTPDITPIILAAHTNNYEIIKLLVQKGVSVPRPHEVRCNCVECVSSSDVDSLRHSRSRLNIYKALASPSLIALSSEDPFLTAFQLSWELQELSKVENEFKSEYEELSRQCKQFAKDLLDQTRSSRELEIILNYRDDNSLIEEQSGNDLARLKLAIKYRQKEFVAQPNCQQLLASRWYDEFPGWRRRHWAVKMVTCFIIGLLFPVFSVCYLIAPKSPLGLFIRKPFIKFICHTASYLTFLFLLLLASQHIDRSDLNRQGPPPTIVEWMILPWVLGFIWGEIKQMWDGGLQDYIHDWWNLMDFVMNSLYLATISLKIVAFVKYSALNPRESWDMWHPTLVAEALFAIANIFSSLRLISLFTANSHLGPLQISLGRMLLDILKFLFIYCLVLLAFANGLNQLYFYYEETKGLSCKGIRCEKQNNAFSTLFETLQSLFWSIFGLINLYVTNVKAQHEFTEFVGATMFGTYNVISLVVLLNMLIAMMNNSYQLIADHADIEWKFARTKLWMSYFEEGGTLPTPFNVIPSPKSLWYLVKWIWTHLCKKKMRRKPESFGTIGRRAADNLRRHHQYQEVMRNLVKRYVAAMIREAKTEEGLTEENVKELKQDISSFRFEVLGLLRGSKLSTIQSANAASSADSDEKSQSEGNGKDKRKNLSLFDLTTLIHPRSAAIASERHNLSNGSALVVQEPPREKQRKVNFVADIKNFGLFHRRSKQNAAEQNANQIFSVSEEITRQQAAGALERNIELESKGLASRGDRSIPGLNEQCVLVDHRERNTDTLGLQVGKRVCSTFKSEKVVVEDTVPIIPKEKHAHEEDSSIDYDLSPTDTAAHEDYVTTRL

Test [2] deals with transient receptor potential cation channel C4 (TRPC4), mouse. Kind of test: membrane potential change in TRPC4 cells – cell-based, HEK293 TRPC4/mu-opioid, membrane potential dye, selectivity assay for TRPC6 inhibitor project, confirmation (AID 2777;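 active = rise or fall in signal beyond 3 SD of buffer-only wells in both replicate plates, either sign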;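 also: integrated kinetic ratio of fluorescence range over baseline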). As to conditions: membrane potential fluorescence, at 10 µM.
A short description of test [3]: parental HEK293 depolarization signal interference – cell-based, second counter screen, counter-screen for TRPC6 inhibitor project, confirmation (AID 2779;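 active = membrane potential signal moving either way by over 3 SD of the maximum-effect control, in both duplicate plates, meaning non-specific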). To be noted: parental HEK293 membrane potential dye fluorescence; at 10 µM; maximal acetylcholine challenge after compound addition. (In general: A counterscreen serves to expose hits that act by an unwanted route or on another target.)

Test [4] is described as follows: nonspecific voltage dye signal in HEK293 – cell-based, parental HEK293, counter-screen for TRPC6 inhibitor project, confirmation (AID 2780;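 active = membrane potential signal shifting up or down by more than 3 SD of buffer-only wells, on both duplicate plates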;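 as to membrane potential signal change: plate controls were buffer EC0 wells for no effect and acetylcholine ECmax wells for full effect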). To be noted: parental HEK293 membrane potential dye fluorescence; at 10 µM.
Test [5] concerns the target Short transient receptor potential channel 6 (Mus musculus) (UniProt Q61143). Kind of test: blockers of TRPC6 cation channel activity – HEK293 cells, membrane potential dye, duplicate, confirmation (AID 488960).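 As to inhibition: integrated fluorescence ratio of peak minus minimum over baseline after agonist.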 As to conditions: ACh-evoked depolarization, at 10 µM; stronger effect = higher value.
The target is the same in test [6]. Kind of test: mouse TRPC6 channel activators, confirmation, HEK293 cells, membrane potential dye, duplicate (AID 488961;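 active = ratio signal rise beyond 5 SD above unstimulated control wells' mean, seen in both duplicate runs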). As to conditions: HEK293-TRPC6 membrane potential dye fluorescence, FDSS, at 10 µM; stronger effect = higher value.
The nature of test [7]: nonspecific voltage dye response without TRPC6 – cell-based, parental HEK293, counter-screen for TRPC6 modulator project, confirmation (AID 488924;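 active = membrane potential signal moves up or down beyond 5 SD from buffer-only wells, on both duplicate plates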). To be noted: parental HEK293, membrane potential dye fluorescence; at 10 µM.
A short description of test [8]: membrane potential response modulators in host HEK293 cells – cell-based, second counter-screen, parental HEK293, membrane potential dye, counter-screen for TRPC6 modulator project, confirmation (AID 488926;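 active = membrane potential signal drops by more than 5 SD from the mean control signal, in both duplicate plates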). To be noted: parental HEK293, membrane potential dye fluorescence, at 10 µM, after compound, maximal acetylcholine stimulation; stronger effect = higher value.
Test [9] has as its system Transient receptor potential cation channel subfamily C member 4 (mouse). Kind of test: off-target membrane potential effects via mouse TRPC4 – cell-based, HEK293 TRPC4/mu-opioid, membrane potential dye, selectivity assay for TRPC6 modulator project, confirmation (AID 488927;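 active = membrane potential signal moved up or down beyond 5 SD of buffer control wells, in both duplicate plates, actives on both sides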). As to conditions: membrane potential fluorescence, at 10 µM.
Test [10] deals with TRPC4 (transient receptor potential cation channel C4), mouse. The experiment in a line: DAMGO-evoked mouse TRPC4 response blockade – cell-based, second screen, HEK293 TRPC4/mu-opioid, membrane potential dye, selectivity assay for TRPC6 modulator project, confirmation (AID 488928;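 active = drop in membrane potential signal beyond 5 SD of the control wells in both duplicate plates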;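 also: TRPC4 counter screen for TRPC6 hits run under conditions tuned for TRPC6 not TRPC4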). To be noted: membrane potential dye fluorescence, at 10 µM, stimulated with maximal-effect DAMGO; stronger effect = higher value.

Test [11] concerns TRPC4 beta (transient receptor potential cation channel C4), mouse. The experiment in a line: TRPC4 cation channel opening, retest – cell-based, Fluo4 calcium, HEK293 TRPC4beta/mu-opioid, duplicates, 10 µM, confirmation (AID 2426;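 active = fluorescence ratio normalized to control raised more than 50% in primary screen plus both repeat runs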;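 also: percent rise of integrated ratio over buffer wells lacking compound which define 0%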). To be noted: Fluo4 calcium fluorescence, at 10 µM; stronger effect = higher value.
Test [12] deals with transient receptor potential cation channel C4 beta (TRPC4), mouse. Kind of test: TRPC4 cation channel opening, second retest – cell-based, second round, Fluo4, HEK293 TRPC4beta/mu-opioid, 1 µM, confirmation (AID 2461;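 active = primary screen active and over 50% activation in each of two duplicate runs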;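 as to activation: 0% = wells without test compound as baseline of integrated fluorescence ratio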). To be noted: Fluo4 calcium fluorescence, at 1 µM; stronger effect = higher value.
Test [13] concerns TRPC4 (transient receptor potential cation channel C4 beta), mouse. Kind of test: potentiation of DAMGO EC20 TRPC4 response – cell-based, second round, Fluo-4, HEK293 TRPC4beta/mu-opioid, 1 µM, confirmation (AID 2554;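 active = primary screen hit whose fluorescence ratio, in both repeats, exceeds the weak agonist control mean by 3 SD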). As to conditions: DAMGO EC20, Fluo-4 calcium flux, at 1 µM; stronger effect = higher value. For orientation: A change in cytosolic calcium serves as a functional read-out for many receptors and channels.

Test [14] deals with TRPC4 beta (transient receptor potential cation channel C4), mouse. The experiment in a line: potentiation of DAMGO EC20 TRPC4 response – cell-based, Fluo-4, HEK293 TRPC4beta/mu-opioid, confirmation (AID 2555;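 active = primary screen hit whose calcium fluorescence ratio, in both repeats, exceeds the weak agonist control mean by 3 SD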). To be noted: DAMGO EC20, Fluo-4 calcium flux, at 10 µM; stronger effect = higher value.
Test [15] concerns the target Short transient receptor potential channel 4 (Mus musculus) (UniProt Q9QUQ5). The experiment in a line: blockers of DAMGO-evoked TRPC4 calcium flux – cell-based, Fluo4, HEK293 TRPC4beta/mu-opioid, confirmation (AID 2636;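 active = calcium signal cut by more than 3 SD below the full-agonist control yet still positive, in both repeats and the earlier primary screen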). To be noted: at 10 µM; stronger effect = higher value.
For test [16] the target is unchanged. Kind of test: blockers of DAMGO-evoked TRPC4 calcium flux – cell-based, second round, Fluo4, HEK293 TRPC4beta/mu-opioid, 1 µM, confirmation (AID 2637;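 active = calcium signal ratio cut to more than 3 SD under the fully stimulated control mean yet still positive, in both repeats and the primary screen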). To be noted: at 1 µM; stronger effect = higher value.
For test [17] the target is unchanged. Kind of test: block of DAMGO-driven TRPC4 calcium entry – cell-based, HEK293 TRPC4/mu-opioid, Fluo-4 calcium, dose response (AID 434942;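 active = primary screen inhibitor hit that blocks the TRPC4 channel at some tested dose, yielding a dose curve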).
The target of test [18] is Short transient receptor potential channel 6 (Mus musculus) (UniProt Q61143). Kind of test: TRPC6 blockade by TRPC4 inhibitor hits – cell-based, HEK293, membrane potential dye, duplicate, selectivity assay for TRPC4 inhibitor project, confirmation (AID 434948;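 active = active in primary screen and both duplicates, each dropping signal beyond three positive-control SD with fluorescence still positive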). To be noted: HEK293 TRPC6, membrane potential dye fluorescence, at 10 µM, stimulated with maximal-effect acetylcholine; stronger effect = higher value.
Short transient receptor potential channel 6 (Mus musculus), sequence (Q61143 whole entry, looked up): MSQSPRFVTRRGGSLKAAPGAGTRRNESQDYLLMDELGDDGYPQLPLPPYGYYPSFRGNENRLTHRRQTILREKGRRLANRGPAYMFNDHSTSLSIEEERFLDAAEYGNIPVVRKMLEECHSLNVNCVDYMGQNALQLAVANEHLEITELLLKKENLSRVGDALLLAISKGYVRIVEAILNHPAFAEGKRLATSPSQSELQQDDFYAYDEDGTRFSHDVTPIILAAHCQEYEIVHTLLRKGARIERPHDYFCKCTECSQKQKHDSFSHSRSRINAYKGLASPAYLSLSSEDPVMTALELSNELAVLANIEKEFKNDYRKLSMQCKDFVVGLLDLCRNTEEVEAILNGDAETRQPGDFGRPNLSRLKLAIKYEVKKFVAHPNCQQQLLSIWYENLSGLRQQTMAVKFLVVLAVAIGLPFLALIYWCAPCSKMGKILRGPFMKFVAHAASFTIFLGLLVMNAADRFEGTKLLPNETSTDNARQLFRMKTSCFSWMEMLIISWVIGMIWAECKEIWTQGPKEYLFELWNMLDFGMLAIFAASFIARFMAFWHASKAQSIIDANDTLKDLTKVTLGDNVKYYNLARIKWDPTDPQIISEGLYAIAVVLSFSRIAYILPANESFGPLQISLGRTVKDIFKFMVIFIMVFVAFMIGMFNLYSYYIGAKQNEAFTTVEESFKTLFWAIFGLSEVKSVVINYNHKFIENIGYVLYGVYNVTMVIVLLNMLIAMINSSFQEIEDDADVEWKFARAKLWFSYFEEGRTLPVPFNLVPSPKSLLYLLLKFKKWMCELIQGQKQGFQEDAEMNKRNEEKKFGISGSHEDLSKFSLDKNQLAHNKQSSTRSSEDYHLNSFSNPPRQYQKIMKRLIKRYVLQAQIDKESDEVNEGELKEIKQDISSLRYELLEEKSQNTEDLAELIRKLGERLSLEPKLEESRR

Test [19] shares this target. Kind of test: TRPC6 opening by TRPC4 activator hits – cell-based, HEK293, membrane potential dye, duplicate, selectivity assay for TRPC4 activator project, confirmation (AID 434950;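 active = membrane potential signal rise above negative control mean plus 3 SD in both duplicates, also active in the earlier TRPC4 screen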;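 also: 0% = buffer only wells and 100% = acetylcholine maximal-effect wells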). To be noted: HEK293 TRPC6, membrane potential fluorescence, at 10 µM; activation: stronger effect = higher value; outcome: activation.
The target is the same in test [20]. Kind of test: positive modulators of mouse TRPC6 channel – HEK293 cells, membrane potential dye, duplicate, selectivity assay for TRPC4 potentiator project, confirmation (AID 434952;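 active = compound raising the membrane signal above positive-control mean plus 3 SD in both repeats, and a primary screen hit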). To be noted: HEK293 TRPC6, membrane potential dye fluorescence, at 10 µM, maximal acetylcholine added after compound; stronger effect = higher value.
Test [21] concerns the target Short transient receptor potential channel 4 (Mus musculus) (UniProt Q9QUQ5). The experiment in a line: calcium flux activators in TRPC4/5HT1a cells, counter-screen for TRPC4 activator project, cell-based, second counter screen, HEK293 TRPC4/5HT1a, Fluo-4 (AID 434977;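 active = calcium signal rise above buffer-control mean plus 5 SD in both duplicates, and also a hit in the primary screen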;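 also: plate controls were assay buffer for no effect and maximal serotonin response for full effect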). To be noted: Fluo-4 calcium flux, at 10 µM; stronger effect = higher value.
The nature of test [22]: serotonin-gated TRPC4 signal block – cell-based, second counter screen, HEK293 TRPC4/5HT1a, Fluo-4, counter-screen for TRPC4 inhibitor project, confirmation (AID 434978;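 active = primary screen active whose calcium signal fell more than 3 SD beyond the full-serotonin control mean in both duplicate plates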;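 also: serotonin given first at submaximal then at maximal dose after compound preincubation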). As to conditions: Fluo-4 calcium flux, at 10 µM, serotonin added to trigger calcium flux; stronger effect = higher value.
The test system of test [23] is TRPC4 (mouse), co-expressed with 5HT1a in HEK293. The experiment in a line: enhancement of serotonin-evoked TRPC4 response – cell-based, second counter screen, HEK293 TRPC4/5HT1a, Fluo-4, counter-screen for TRPC4 potentiator project, confirmation (AID 434979;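 active = signal rise over 3 SD above mean of control wells given weak agonist, in both repeats and first screen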). To be noted: Fluo-4 calcium flux, at 10 µM, serotonin added at its EC20 dose; stronger effect = higher value.
Test [24] in a line: nonspecific calcium rise without TRPC4 – cell-based, HEK293 mu-opioid receptor line, counter-screen for TRPC4 activator project, confirmation (AID 449723;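 active = hit in primary screen, with calcium signal over 5 SD above buffer well mean in both duplicates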;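 also: counter screen cells carry the mu-opioid receptor alone and lack TRPC4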). As to conditions: HEK293 mu-opioid cells, Fluo-4 calcium fluorescence, at 10 µM; stronger effect = higher value.
Test [25] in a line: nonspecific potentiation of DAMGO calcium response – cell-based, HEK293 mu-opioid receptor line, counter-screen for TRPC4 allosteric potentiator project, confirmation (AID 449724;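 active = calcium signal rise more than 3 SD above the low-dose agonist control mean, in both duplicate plates and the primary screen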). As to conditions: HEK293 mu-opioid receptor cells, Fluo-4 calcium flux, at 10 µM, compound added before EC20 DAMGO stimulus; stronger effect = higher value.

With `CCN(CC)CCn1c2ccc(Cl)cc2c2nc(C)sc21`, the inhibition is 57.5% (active) in test [1] and 49.7% (active) in test [5]. In addition, the compound was classed as inactive in test [2], in [3] and in test [6]. Besides, the membrane potential signal change in test [4] was -267% (active).
In the case of `Nc1ccc(C(=O)N2CCN(S(=O)(=O)c3ccc(Cl)cc3)CC2)cc1[N+](=O)[O-]`, the outcome in test [7], in test [8], in test [9] and in [10] was inactive. Further, in test [5], the inhibition was 72.5% (active).
With `COc1ccc(N/C(C)=C2/C(=O)C(=O)N(CCO)C2c2ccc(Br)cc2)cc1` (stereo unspecified), the values for the activation in [11], in test [19] and in [21] were 289% (active), 31.5% (active) and 57.5% (active), respectively. Besides, the result in [12], in test [14], in test [15], in test [16], in [17] and in test [18] was inactive. The result in test [20], in test [22], in [24] and in [25] was inactive. In addition, the potentiation was 141% (active) in test [13] and 60.7% (active) in test [23].
Turning to `CN(C)c1ccc(C2N(C)C(=O)c3ccccc3N2C)cc1` (stereo unspecified), the compound was classed as inactive in test [1], in [2], in test [4], in test [5] and in test [6]. In test [3], the signal change vs control is 262% (active).
As for `CCOC(=O)N1CCC(NC(=O)CN2C(=O)COc3ccc(C(C)(C)C)cc32)CC1`, the call in test [1], in [2], in test [3], in test [4] and in test [5] was inactive.
With `CCCCCOc1ccc(CSC2=NCCN2)cc1[N+](=O)[O-]`, the inhibition was 59% (active) in test [1] and 54.9% (active) in [5]. Further, the call in test [2], in [3], in [4] and in [6] was inactive.
Take `CCN(CC)c1ccc2cc(C(N)=O)/c(=N\NC(=O)c3ccncc3)oc2c1`: the inhibition in [1] is 70.5% (active). Also, in test [2], the activity change, negative = inhibition is 31.7% (active). The signal change vs control in [3] was -52% (active). In addition, the membrane potential signal change in test [4] is 1.95% (active). The call in [5] and in [6] was inactive.
In the case of `c1ccc(C2c3[nH]c4ccccc4c3CCN2Cc2cccn2-c2cccnc2)nc1` (stereo unspecified), the result in [1], in test [3], in test [5] and in [6] was inactive. For the same compound, the activity change, negative = inhibition in [2] was -10.1% (active). For the same compound, the membrane potential signal change in test [4] was -129% (active).
`Cn1c(=NC(=O)c2cnccn2)sc2ccccc21`: the result in test [1], in test [5] and in test [6] was inactive. In addition, the activity change, negative = inhibition in [2] was -25.3% (active). The signal change vs control in test [3] was 24.5% (active). Moreover, the membrane potential signal change in test [4] is -416% (active).
As to `Cc1cc(OCCNCCO)cc(C)c1Cl`, the activation in [11] was 122% (active); in test [12], 65% (active); in [19] it was 37% (active); in test [21], 35.3% (active). Also, the figures for the potentiation in test [13], in [14] and in test [23] were 20% (active), 19% (active) and 24.3% (active), respectively. For the same compound, the outcome in test [15], in test [16], in test [17], in test [18], in [20] and in [22] was inactive. Further, the result in [24] and in test [25] was inactive.
